Drawing on PubChem BioAssay (EPA / NIEHS), this text covers AC50 and outcome for one molecule.

“And” between values parts separate entries of the source, which are not always exact repeats. Identical values can stand only once. A structure can be active in one record and inactive in another. The source made the active and inactive calls. Rule for the calls: active = hit-call score of the fitted dose curve at least 0.9, where 1 is the maximum; inactive = score below 0.9.

Read-out in assay [1]: Urokinase-type plasminogen activator receptor (uPAR), PLAUR (gene 5329)
In words: BSK_CASM3C_uPAR: BioMAP Diversity Plus: CASM3C Assay for Urokinase-type plasminogen activator receptor (uPAR) Biomarker Activity (AID 2283054).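 Note: cell-surface uPAR protein level quantified by ELISA.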 The following applies: primary human coronary artery smooth muscle cells; actives raise or lower the signal.

Read-out in assay [2]: Vascular cell adhesion molecule 1 (VCAM1), VCAM1 (gene 7412)
The assay can be described thus: BSK_CASM3C_VCAM1: BioMAP Diversity Plus: CASM3C Assay for Vascular cell adhesion molecule 1 (VCAM1) Biomarker Activity (AID 2283055).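 Note: VCAM-1 protein level quantified by ELISA on the cells.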 The following applies: primary human coronary artery smooth muscle cells; actives raise or lower the signal.

Read-out in assay [3]: Epidermal growth factor receptor (EGFR), EGFR (gene 1956)
In words: BSK_hDFCGF_EGFR: BioMAP Diversity Plus: hDFCGF Assay for Epidermal growth factor receptor (EGFR) Biomarker Activity (AID 2283057). The following applies: primary human foreskin fibroblasts; actives raise or lower the signal. The gist of the method: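 EGFR levels by ELISA in human dermal fibroblast cultures, 24 h post-treatment, fitted bidirectionally versus DMSO. Parallel wells stained with sulforhodamine B to detect overt cytotoxicity.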

Read-out in assay [4]: Interleukin-8 (IL8), CXCL8 (gene 3576)
In words: BSK_hDFCGF_IL8: BioMAP Diversity Plus: hDFCGF Assay for Interleukin-8 (IL8) Biomarker Activity (AID 2283058). To be noted: primary human foreskin fibroblasts; actives raise or lower the signal. The gist of the method:
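Cells used are human skin primary fibroblasts. Chemical is added, cultures run 24 h, then IL-8 is quantified by ELISA, and gain or loss versus DMSO control is fitted in both directions.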

Assay [5] can be described thus: BSK_hDFCGF_Proliferation: Cell Proliferation Assessment in the BioMAP Diversity Plus: hDFCGF Assay (AID 2283059).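 Note: curves fitted for both rise and fall of signal versus DMSO baseline.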 To be noted: primary human foreskin fibroblasts. In a few lines:
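Steps: dose primary human dermal fibroblasts (foreskin); […] fix in 10% TCA; stain with 0.1% SRB; read 560 nm; fit gain or loss of signal against DMSO.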

Read-out in assay [6]: Macrophage colony-stimulating factor (MCSF), CSF1 (gene 1435)
The assay can be described thus: BSK_hDFCGF_MCSF: BioMAP Diversity Plus: hDFCGF Assay for Macrophage colony-stimulating factor (MCSF) Biomarker Activity (AID 2283060). The following applies: primary human foreskin fibroblasts; actives raise or lower the signal. In a few lines:
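Primary human foreskin fibroblasts dosed with chemical; 24 h later, M-CSF quantified by ELISA; curves fitted in both directions vs DMSO negative control.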

A short description of assay [7]: BSK_hDFCGF_SRB: Viability Assessment in the BioMAP Diversity Plus: hDFCGF Assay (AID 2283061).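 Note: cells exposed to compound for 24 h before the read.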 To be noted: primary human foreskin fibroblasts. In a few lines:
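Readout is SRB absorbance at 560 nm, reflecting total protein in parallel cultures of human foreskin fibroblasts harvested 24 h after chemical dosing. Activity was fitted bidirectionally relative to DMSO.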

Read-out in assay [8]: TIMP metallopeptidase inhibitor 1 (TIMP1), TIMP1 (gene 7076)
The assay can be described thus: BSK_hDFCGF_TIMP1: BioMAP Diversity Plus: hDFCGF Assay for TIMP metallopeptidase inhibitor 1 (TIMP1) Biomarker Activity (AID 2283062). The following applies: primary human foreskin fibroblasts; actives raise or lower the signal. In a few lines:
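Human skin fibroblasts (primary), hDFCGF system; compound exposure 24 h; TIMP-1 by ELISA; bidirectional fit vs DMSO negative control; overt cytotoxicity by SRB in parallel wells.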

Read-out in assay [9]: Monokine induced gamma interferon (MIG), CXCL9 (gene 4283)
The assay can be described thus: BSK_hDFCGF_MIG: BioMAP Diversity Plus: hDFCGF Assay for Monokine induced gamma interferon (MIG) Biomarker Activity (AID 2283063). To be noted: primary human foreskin fibroblasts; actives raise or lower the signal. In a few lines: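 Chemicals were added to primary human foreskin fibroblast cultures, which were sampled 24 h later. MIG levels were then quantified by ELISA and responses fitted in both directions relative to DMSO.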

Read-out in assay [10]: Matrix Metallopeptidase 1 (MMP1), MMP1 (gene 4312)
The assay can be described thus: BSK_hDFCGF_MMP1: BioMAP Diversity Plus: hDFCGF Assay for Matrix Metallopeptidase 1 (MMP1) Biomarker Activity (AID 2283064). The following applies: primary human foreskin fibroblasts; actives raise or lower the signal. The gist of the method:
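Human foreskin fibroblasts exposed to chemical for 24 h; MMP1 detected by ELISA, with DMSO as baseline for bidirectional fitting.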

Read-out in assay [11]: Vascular cell adhesion molecule 1 (VCAM1), VCAM1 (gene 7412)
The assay can be described thus: BSK_hDFCGF_VCAM1: BioMAP Diversity Plus: hDFCGF Assay for Vascular cell adhesion molecule 1 (VCAM1) Biomarker Activity (AID 2283065).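 Note: VCAM-1 protein level quantified by ELISA after 24 h chemical exposure.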 To be noted: primary human foreskin fibroblasts; actives raise or lower the signal. In a few lines: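 Human foreskin fibroblast primary cells, chemical exposure 24 h; VCAM-1 by ELISA; bidirectional fit, DMSO = negative control/baseline.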

Read-out in assay [12]: Plasminogen activator inhibitor-1 (PAI1), SERPINE1 (gene 5054)
In words: BSK_hDFCGF_PAI1: BioMAP Diversity Plus: hDFCGF Assay for Plasminogen activator inhibitor-1 (PAI1) Biomarker Activity (AID 2283066). To be noted: primary human foreskin fibroblasts; actives raise or lower the signal. The gist of the method: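 PAI-1 levels in human dermal foreskin fibroblasts were quantified by ELISA 24 h after dosing, with gain or loss analysed against DMSO. Overt cytotoxicity was checked by sulforhodamine B total-protein staining in parallel cultures.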

Read-out in assay [13]: Intercellular Adhesion Molecule 1 (ICAM1), ICAM1 (gene 3383)
The assay can be described thus: BSK_KF3CT_ICAM1: BioMAP Diversity Plus: KF3CT Assay for Intercellular Adhesion Molecule 1 (ICAM1) Biomarker Activity (AID 2283067). The following applies: primary human keratinocytes with fibroblasts; actives raise or lower the signal. The gist of the method: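 ICAM-1 levels are measured by ELISA 24 h after dosing a primary human co-culture of keratinocytes and foreskin fibroblasts. Activity in either direction is fitted relative to DMSO vehicle.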

Read-out in assay [14]: Interferon-gamma inducible Protein 10 (IP10), CXCL10 (gene 3627)
The assay can be described thus: BSK_KF3CT_IP10: BioMAP Diversity Plus: KF3CT Assay for Interferon-gamma inducible Protein 10 (IP10) Biomarker Activity (AID 2283068). The following applies: primary human keratinocytes with fibroblasts; actives raise or lower the signal. In a few lines:
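KF3CT co-culture (keratinocytes + foreskin fibroblasts), 24 h compound, IP-10 by ELISA; bidirectional fit vs DMSO baseline.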

Assay [15] is described as follows: BSK_KF3CT_SRB: Viability Assessment in the BioMAP Diversity Plus: KF3CT Assay (AID 2283069).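 Note: read 24 h after compound addition; fitted for both signal gain and loss against DMSO baseline.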 The following applies: primary human keratinocytes with fibroblasts. The gist of the method:
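Overt cytotoxicity is assessed as total protein by sulforhodamine B staining in parallel human skin co-cultures at 24 h after dosing. DMSO serves as negative control and baseline.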

Read-out in assay [16]: Interleukin-1 alpha (IL1a), IL1A (gene 3552)
In words: BSK_KF3CT_IL1a: BioMAP Diversity Plus: KF3CT Assay for Interleukin-1 alpha (IL1a) Biomarker Activity (AID 2283070). To be noted: primary human keratinocytes with fibroblasts; actives raise or lower the signal. The gist of the method: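 Readout is IL-1a level by ELISA, compared bidirectionally with DMSO as baseline. Cells: human keratinocytes co-cultured with foreskin fibroblasts, harvested 24 h post-dose.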

Read-out in assay [17]: TIMP metallopeptidase inhibitor 2 (TIMP2), TIMP2 (gene 7077)
In words: BSK_KF3CT_TIMP2: BioMAP Diversity Plus: KF3CT Assay for TIMP metallopeptidase inhibitor 2 (TIMP2) Biomarker Activity (AID 2283071). To be noted: primary human keratinocytes with fibroblasts; actives raise or lower the signal. The gist of the method:
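TIMP-2 measured by ELISA at 24 h in human keratinocyte/fibroblast primary co-cultures exposed to chemicals. Both increases and decreases were fitted against DMSO. Parallel cultures were stained with SRB for total protein as an overt-cytotoxicity check.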

Read-out in assay [18]: C-C motif chemokine 2 (Homo sapiens) (UniProt P13500)
The assay can be described thus: BSK_KF3CT_MCP1: BioMAP Diversity Plus: KF3CT Assay for Monocyte Chemoattractant Protein 1 (MCP1/CCL2) Biomarker Activity (AID 2283073). To be noted: primary human keratinocytes with fibroblasts; actives raise or lower the signal. The gist of the method: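 ELISA readout of MCP-1 after 24 h chemical dosing of a human skin primary co-culture of keratinocytes and foreskin fibroblasts. Activity was fitted in both directions against DMSO.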

Read-out in assay [19]: Matrix Metallopeptidase 9 (MMP9), MMP9 (gene 4318)
In words: BSK_KF3CT_MMP9: BioMAP Diversity Plus: KF3CT Assay for Matrix Metallopeptidase 9 (MMP9) Biomarker Activity (AID 2283074).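 Note: MMP9 protein level quantified by ELISA in the co-culture.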 The following applies: primary human keratinocytes with fibroblasts; actives raise or lower the signal. The gist of the method: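 Values come from bidirectional fitting relative to DMSO of MMP-9 levels, which were measured by ELISA. Measurements were taken 24 h after chemical dosing of a keratinocyte and foreskin fibroblast co-culture.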

Read-out in assay [20]: urokinase plasminogen activator (uPA), PLAU (gene 5328)
The assay can be described thus: BSK_KF3CT_uPA: BioMAP Diversity Plus: KF3CT Assay for urokinase plasminogen activator (uPA) Biomarker Activity (AID 2283075). The following applies: primary human keratinocytes with fibroblasts; actives raise or lower the signal. In a few lines:
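Values derive from bidirectional fitting against DMSO controls. Keratinocyte/foreskin fibroblast co-cultures received chemical; 24 h later uPA was detected by ELISA, with SRB total-protein staining in parallel wells for overt cytotoxicity.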

Read-out in assay [21]: CD40, CD40 (gene 958)
The assay can be described thus: BSK_LPS_CD40: BioMAP Diversity Plus: LPS Assay for CD40 Biomarker Activity (AID 2283076). The following applies: primary human HUVEC with PBMC; actives raise or lower the signal. In a few lines:
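Cells were dosed, incubated 24 h, then assayed for CD40 by ELISA. Gain or loss of signal was analysed relative to DMSO controls. The culture paired human umbilical vein endothelium with peripheral blood mononuclear cells.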

With `[Cd+2].[Cl-].[Cl-]`, the AC50 is 9.94 µM (active) and 6.24 µM (active) in assay [1]; 4.05 µM (active) and 3.51 µM (active) in [2]; 0.156 µM (active) in assay [3]; 24.2 µM (active) and 23 µM (active) in [4]; 919 nM (active) and 655 nM (active) in assay [5]; 939 nM (active) and 1.2 µM (active) in assay [6]. Also, the AC50 in assay [8] was 1.12 µM (active) and 1.63 µM (active); in assay [9] it was 9.86 µM (active) and 5.69 µM (active); in assay [10] it was 3.97 µM (active) and 4.18 µM (active); in assay [11], 1.9 µM (active) and 2.23 µM (active); in assay [12], 601 nM (active) and 305 nM (active); in assay [13] it was 29.2 µM (active) and 27.5 µM (active). Further, the AC50 in [14] is 35.2 µM (active) and 33.4 µM (active); in [15], 32.4 µM (active) and 32.1 µM (active); in assay [16], 33.8 µM (active) and 30.1 µM (active); in [17], 28.2 µM (active) and 20 µM (active); in assay [18], 20 µM (active) and 14.1 µM (active); in [19], 16.2 µM (active) and 20.5 µM (active). Moreover, the AC50 in assay [20] is 32.6 µM (active) and 35.8 µM (active); in [21], 13.1 µM (active). For the same molecule, the result in [3], in [7] and in [21] was inactive.

Usually AC50 stands for the concentration giving half of the maximal activity seen.
